Assay outcomes: PubChem BioAssay, National Center for Advancing Translational Sciences (NCATS)
Giardia FBPA inh = Giardia lamblia aldolase inhibition; A8B2U2; purified Giardia FBPA; Potency, µM (doses to about 59.6 µM), without a hit: top-dose activity, negative = inhibition, usual class: inhibitors; actives 0.71% (n = 290,000); AID 2451; further: potency means the concentration at half of the fitted maximal effect; nearly all actives have a fitted effect of over 55% in size
Target sequence (A8B2U2 whole entry, looked up): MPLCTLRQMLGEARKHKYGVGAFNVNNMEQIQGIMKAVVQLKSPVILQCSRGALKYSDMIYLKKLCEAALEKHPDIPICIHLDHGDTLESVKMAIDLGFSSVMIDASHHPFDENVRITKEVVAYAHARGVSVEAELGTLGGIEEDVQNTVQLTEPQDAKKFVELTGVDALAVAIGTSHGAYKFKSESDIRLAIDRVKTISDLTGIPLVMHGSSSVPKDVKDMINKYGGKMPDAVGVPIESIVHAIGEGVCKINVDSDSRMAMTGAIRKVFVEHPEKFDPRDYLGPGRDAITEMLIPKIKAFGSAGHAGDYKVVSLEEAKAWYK
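40 nM FBPA preincubated 10 min at RT with compound (up to 57.5 uM final), then substrate plus GAPDH/TPI/NAD/arsenate coupling and diaphorase/resazurin added. Fluorescence read after 20 min at RT, 525/598 nm.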
Marburg entry inh = inhibitors of Marburg virus binding or cell entry; Marburg virus pseudotyped entry inhibition, cell reporter; Potency, µM (highest dose often 37.8 µM), inactives show at the highest dose activity change, negative = inhibition, actives largely listed as inhibitors; AID 540276; actives 1.8% (n = 300,000); calls by dose curve; tested in HEK293 cells; further: potency means the concentration at half of the fitted maximal effect
Lassa entry inh = Lassa virus entry inhibition; Lassa virus pseudotype entry inhibition, cell reporter; Potency, µM (series often up to 37.9 µM), inactives show at the highest dose activity change, negative = inhibition, hits mostly inhibitors; actives 1.2% (n = 300,000); AID 540256; calls by dose curve; tested in HEK293 cells; further: potency means the concentration at half of the fitted maximal effect; nearly all actives have a fitted effect of over 50% in size
FMDV inh = blocks foot and mouth disease virus. FMDV antiviral cell-based qHTS. Potency, µM (doses to about 57.9 µM), for inactives: top-dose activity change, negative = inhibition, hits mostly inhibitors. actives 1.2% (n = 410,000). AID 1159524; calls by dose curve; tested in HEK293T cells; further: read-out not given here; potency means the concentration at half of the fitted maximal effect; nearly all actives have a fitted effect of over 45% in size
HCMV antiviral = human cytomegalovirus inhibition; HFF cells, HCMV-luciferase reporter, 72 h; hits give low values; activity change, negative = inhibition, % at 57.5 µM; actives 4.5% (n = 410,000); in the data active means activity change below about -60%; inconclusive means no clear call, values can overlap the other calls; inactive means above about -39%
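Steps: HFFs plated, 16 h 37C; compounds added; HCMV-luciferase added to MOI 1 PFU/cell; 72 h 37C; OneGlo reagent, 5 min room temperature; luminescence read, normalized to controls.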
HCV inhibitor = HCV inhibition. Potency, µM (highest dose often 41.8 µM), inactives show at the top dose activity change, negative = inhibition, actives largely listed as inhibitors. actives 3.4% (n = 340,000). Huh7.5.1 HCVcc-Cre infection, luciferase reporter, 44 h; further: potency means the concentration at half of the fitted maximal effect
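Seed cells (1,000/well) for 4 h; treat with compound and infect with HCVcc-Cre, moi about 0.5. Incubate 44 h, then detect luciferase activity.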
Numbers without * were called inactive; [ ] = remark or other dose. Compounds with a hit are over-represented: about 8.3% of the library has one in this group of screens. Unless noted, the call rests on the fitted dose curve; in most records, active means well fitted curve in the direction sought with a large enough effect; inconclusive means small, poorly fitted or top-dose-only effect, or another doubt; inactive means no such curve, though single readings can be large; an effect the other way counts as inactive or inconclusive. On the % scale 0 is the no-effect control and ±100 the full control effect.

`Nc1ncc(-c2cccc(S(N)(=O)=O)c2)c2scc(-c3ccc(F)c(Cl)c3)c12` gave Lassa entry inh 22.3µM*.
COc1ccccc1C(CNC(=O)c1cccc(S(=O)(=O)Nc2ccc(C)cc2)c1)N(C)C (centres undefined) was read as Marburg entry inh inconclusive, Lassa entry inh -16.4%, FMDV inh 7.2% and HCMV antiviral -76.4*.
`CC(=O)Nc1ccc(-c2csc(NC(=O)Cc3ccccc3F)n2)cc1` gave Giardia FBPA inh -8.5%, Marburg entry inh -41.2%, Lassa entry inh inconclusive, FMDV inh 35.1%, HCMV antiviral 33.7 and HCV inhibitor inconclusive.
Screening O=C(C=Cc1ccc2c(c1)OCO2)c1ccccc1 returned Marburg entry inh inconclusive, Lassa entry inh inconclusive, FMDV inh 29.0%, HCMV antiviral 18.6 and HCV inhibitor 14.1%.
CCOc1cccc(C(=O)Nc2cccc(-c3nnc(-c4ccc(C)cc4)o3)c2)c1 was read as Giardia FBPA inh -2.5%, Marburg entry inh inconclusive, Lassa entry inh 0.1%, FMDV inh -25.1%, HCMV antiviral -70.4* and HCV inhibitor inconclusive.
`CCN(CC)CCn1c2ccccc2c2cnc(N=CN(C)C)c(C#N)c21` gave Giardia FBPA inh 9.8%, Marburg entry inh inconclusive, Lassa entry inh inconclusive, FMDV inh -9.3%, HCMV antiviral -94.2* and HCV inhibitor inconclusive.
Screening CCCn1c(N)c(C(=O)CSc2ncc(C(F)(F)F)cc2Cl)c(=O)[nH]c1=O returned Giardia FBPA inh 1.3%, Marburg entry inh inconclusive, Lassa entry inh 3.16µM*, FMDV inh inconclusive, HCMV antiviral -35.0 and HCV inhibitor -9.2%.
Screening CCC[C@@H](CN[C@@H](CNC)[C@H](C)CC)NCC1CCC(C(C)(C)C)CC1 (some centres undefined) returned Giardia FBPA inh inconclusive, FMDV inh -28.8%, HCMV antiviral -99.0* and HCV inhibitor 7.94µM*.
Screening C=CCn1c(N2CCCCCC2)nc2c1c(=O)[nH]c(=O)n2C returned Giardia FBPA inh 0.1%, Marburg entry inh -6.3%, Lassa entry inh -17.5%, HCMV antiviral -17.1 and HCV inhibitor 14.1%.
Screening O=C(C[n+]1cc(-c2ccc(Cl)cc2)n2c1CCCCC2)c1ccccc1 returned Giardia FBPA inh 0.3%, Marburg entry inh -6.9%, Lassa entry inh -18.0%, FMDV inh 0.6%, HCMV antiviral -5.8 and HCV inhibitor -0.9%.
`O=C(/C=C/c1ccccc1Cl)Nc1ccccc1` gave Giardia FBPA inh -10.4%, Marburg entry inh 10µM*, Lassa entry inh inconclusive, FMDV inh -15.6%, HCMV antiviral 130.6 and HCV inhibitor inconclusive.
For Cc1ccc(Nc2nc(C)cc(C)n2)c(C(=O)O)c1 the results were Lassa entry inh 10.1%[46.1 µM], FMDV inh 0.0% and HCMV antiviral 14.8.
Screening COc1ccc(N2C(=O)C(CN3CCN(C)CC3)C2c2ccccc2)cc1 (centres undefined) returned Giardia FBPA inh 4.4%, Marburg entry inh inconclusive, Lassa entry inh 0.1%, FMDV inh -16.1%, HCMV antiviral -23.0 and HCV inhibitor 35.5µM*.
COC1=C(Br)C(=O)c2ncccc2C1=O was read as Marburg entry inh inconclusive, Lassa entry inh inconclusive, FMDV inh 35.5µM*, HCMV antiviral -69.0* and HCV inhibitor inconclusive.
CC(C)(C)OC(=O)NCc1ccc(CNC(=O)c2nc[nH]c2C(=O)NCc2ccccc2)cc1 was read as FMDV inh inconclusive, HCMV antiviral 0.4 and HCV inhibitor inconclusive.
COc1cc2c3cc1Oc1c(OC)c(OC)cc4c1[C@@H](Cc1ccc(OC(=O)c5ccc([N+](=O)[O-])cc5)c(c1)Oc1ccc(cc1)C[C@@H]3N(C)CC2)N(C)CC4 was read as Giardia FBPA inh -13.3%.
Screening O=C(CN1C(=O)CC(c2ccco2)Sc2ccccc21)Nc1cccc(C(F)(F)F)c1 (centres undefined) returned Marburg entry inh inconclusive, FMDV inh 0.0% and HCMV antiviral -8.4.
`O=C(c1ccc(F)cc1)C(CN1CCOCC1)c1ccccc1` (centres undefined) gave Giardia FBPA inh -11.6%, Marburg entry inh inconclusive, Lassa entry inh inconclusive, FMDV inh 8.91µM*, HCMV antiviral -76.6* and HCV inhibitor 11.2µM*.
Brc1c(C[n+]2ccccc2)nc2ccccn12 was read as Giardia FBPA inh 1.1%, Marburg entry inh -0.5%[46.1 µM], Lassa entry inh -12.6%[46.1 µM], FMDV inh -14.0%, HCMV antiviral -6.9 and HCV inhibitor -0.7%.
Screening O=C(Nc1nccs1)c1cc([N+](=O)[O-])ccc1Cl returned Giardia FBPA inh -27.5%, FMDV inh -19.3%, HCMV antiviral -102.7* and HCV inhibitor -16.0%.
`Cc1cc(NC(=O)CSCC(=O)Nc2cc(C(F)(F)F)ccc2N2CCCC2)no1` gave Marburg entry inh -14.7%, Lassa entry inh 8.9%, FMDV inh 28.2µM*, HCMV antiviral inconclusive and HCV inhibitor inconclusive.
`Cc1cccc(NC2=C(NC(=O)c3ccccc3)C(=O)c3ccccc3C2=O)c1` gave Giardia FBPA inh inconclusive, Marburg entry inh 18.9%, Lassa entry inh -10.7%, FMDV inh 0.0%, HCMV antiviral -20.0 and HCV inhibitor inconclusive.
CCOC(=O)c1ccc(NC(=O)CCc2nc(-c3ccccc3)no2)cc1 was read as Giardia FBPA inh -5.0%, Marburg entry inh inconclusive, Lassa entry inh inconclusive, FMDV inh 20µM*, HCMV antiviral -3.2 and HCV inhibitor inconclusive.
`C#CCN(C[C@H]1[C@H](OC(=O)NCc2ccco2)[C@H](OC(=O)NCc2ccco2)C[C@H]2C(=O)N(c3ccccc3)C(=O)[C@@H]12)S(=O)(=O)c1ccc(C)cc1` gave FMDV inh -2.3% and HCMV antiviral 6.8.
For CCOc1ccc(CNC(=O)C2Cc3ccccc3N2C(=O)CC)cc1OC (centres undefined) the results were Lassa entry inh -10.1%[46.1 µM], FMDV inh 7.3% and HCMV antiviral 9.9.
COc1ccccc1Nc1nc(NCCO)nc(N)c1[N+](=O)[O-] was read as Giardia FBPA inh -1.1%, Marburg entry inh inconclusive, Lassa entry inh -10.1%, FMDV inh -20.2%, HCMV antiviral 94.2 and HCV inhibitor -77.5%.
`COc1ccc(-c2n[nH]c(C)c2-c2cscn2)c(O)c1` gave Giardia FBPA inh -18.0%, FMDV inh -10.6%, HCMV antiviral inconclusive and HCV inhibitor -14.5%.
Cc1cccc(C)c1NC(=O)C1(C)CCc2nc3ccccc3n21 (centres undefined) was read as HCMV antiviral -13.2.
For CC(C)CCN(C(=O)Cc1ccc(Cl)c(Cl)c1)c1c(N)n(Cc2ccccc2)c(=O)[nH]c1=O the results were Giardia FBPA inh 1.0%, Marburg entry inh 1.9%, Lassa entry inh inconclusive, FMDV inh inconclusive, HCMV antiviral -31.1 and HCV inhibitor 10µM*.
For Cc1cc2ncc(-c3cccc(Br)c3)nc2cc1C the results were HCMV antiviral 132.9.
For CCOC(=O)C1CCN(c2nc(C)cc(C)c2C#N)CC1 the results were Giardia FBPA inh 0.9%, Marburg entry inh -10.6%[46.1 µM], Lassa entry inh 2.6%[46.1 µM], FMDV inh -19.6%, HCMV antiviral -13.1 and HCV inhibitor -2.8%.
Screening CCC(=NCc1ccco1)c1c(O)n(-c2ccccc2)c(=O)[nH]c1=O returned Giardia FBPA inh -1.4%, Marburg entry inh 12.9%, Lassa entry inh inconclusive, FMDV inh -20.3%, HCMV antiviral 35.5 and HCV inhibitor -5.6%.
